CHT PAM: allosteric activators of human choline transporter CHT; Q9GZV3; CHT-expressing cells, membrane potential dye, choline EC20; hits give high values; LV-AA mutant CHT in HEK293 cells; B-score at 10 µM; actives 0.49% (n = 310,000);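 active = initial fluorescence not abnormally high and integrated response B-score, plate-corrected, over 3 SD above library mean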
TAG inh: reduces triacylglycerol accumulation in H9c2 cells | actives 0.66% (n = 230,000) | inhibition, % at 12.5 µM | AID 651582 | Nile Red lipid (TAG) fluorescence; cells loaded with 200 µM oleic acid;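 active = pattern-corrected inhibition of lipid staining of at least 50% with the nuclear-stain viability signal not falling by more than 50%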;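 note: 0% = DMSO wells and 100% = triacsin C control wells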
CHT block: inhibits the human high affinity choline transporter; Q9GZV3; CHT-expressing cells, membrane potential dye, choline response; hits give low values; B-score at 10 µM; actives 0.86% (n = 310,000); AID 488975;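 active = B-score over 3 SD under the library average, and starting fluorescence ratio not unusually high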;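 note: choline stimulus applied at its EC90 after an EC20 pre-addition; B-score computed on integrated fluorescence ratio after choline addition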
Kir21 block: blocks the mouse Kir2.1 inward-rectifier potassium channel | actives 0.85% (n = 310,000) | P35561 | B-score at 10 µM | AID 1672 | HEK293-Kir2.1, FluxOR thallium flux fluorescence; hits give low values;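 active = fluorescence ratio B-score at or below minus 3 SD of library scores, with starting-brightness B-score within 2 SD, cut at about -4.2 in these data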;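 note: channel flux triggered by added potassium and thallium sulfate stimulus; B-score of peak minus minimum fluorescence over baseline after thallium stimulus; more negative B-score means stronger Kir2.1 block with less thallium influx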
Target sequence (P35561 whole entry, looked up): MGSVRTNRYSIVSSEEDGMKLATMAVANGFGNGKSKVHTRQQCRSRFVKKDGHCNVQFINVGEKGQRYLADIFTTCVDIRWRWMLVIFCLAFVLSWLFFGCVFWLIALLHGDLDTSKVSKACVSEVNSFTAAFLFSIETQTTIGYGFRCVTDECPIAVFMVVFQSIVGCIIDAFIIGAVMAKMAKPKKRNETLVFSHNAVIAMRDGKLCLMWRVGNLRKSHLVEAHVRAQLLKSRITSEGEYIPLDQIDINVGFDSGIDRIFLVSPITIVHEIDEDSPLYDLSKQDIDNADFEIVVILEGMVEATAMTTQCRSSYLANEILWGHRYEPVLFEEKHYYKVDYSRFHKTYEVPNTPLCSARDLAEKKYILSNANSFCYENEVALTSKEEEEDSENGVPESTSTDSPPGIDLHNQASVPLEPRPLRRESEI
Starred values were filed as active, the others as inactive. Sampled rows, rich in hits. Any-hit rate of the full collection: about 2%.

N#CC1=C(N)Oc2c(c(=O)oc3ccccc23)C1c1ccc(OC(=O)N2CCOCC2)cc1 (stereo unspecified) was read as CHT PAM inactive, TAG inh 17, CHT block inactive and Kir21 block 0.07.
For Cc1ccc(S(=O)(=O)N(c2cc(Cl)c(O)c(Cl)c2)P(=O)(OC(C)C)OC(C)C)cc1 the results were CHT PAM inactive, TAG inh -15, CHT block inactive and Kir21 block 2.1.
`COc1ccc(CC2(CCc3ccncc3)C(=O)NC(=O)NC2=O)cc1OC` gave CHT PAM inactive, CHT block inactive and Kir21 block -0.41.
CN[C@@H]1C[C@@H](c2ccc(Cl)c(Cl)c2)c2ccccc21 was read as CHT PAM inactive, CHT block inactive and Kir21 block -11*.
Screening N[C@@H](Cc1c[nH]c2ccccc12)c1nnc(SCc2ccc(Cl)cc2)o1 returned CHT PAM inactive, TAG inh 12, CHT block inactive and Kir21 block -5.2*.
Screening C[C@@H]1C(=O)O[C@H]2[C@H](O)[C@]34[C@@H]5OC(=O)[C@]3(OC3OC(=O)[C@H](O)C34[C@H](C(C)(C)C)[C@@H]5O)[C@@]12O (stereo partly specified) returned TAG inh 3.
For Clc1ccc(C[n+]2c(-c3ccccc3)cc(-c3ccccc3)cc2-c2ccccc2)cc1 the results were CHT PAM inactive, TAG inh 36, CHT block -8.9* and Kir21 block -13*.
`CCC(=O)Nc1ccc(Cl)c(Cl)c1` gave TAG inh -22.
For COc1ccc(SCC2CN(C)CCC2c2ccc(F)cc2)cc1 (stereo unspecified) the results were CHT PAM inactive, TAG inh 15, CHT block inactive and Kir21 block -4.8*.
`CCOc1cc(CNC(C)C(O)c2ccccc2)cc(Cl)c1OCC` (stereo unspecified) gave CHT PAM inactive, CHT block inactive and Kir21 block -5.6*.
Screening CN1CCN(c2ccc([N+](=O)[O-])c(N)c2)CC1 returned CHT PAM inactive, CHT block inactive and Kir21 block 0.16.
For CN(C)CC#CCn1c2ccccc2c2ccccc21 the results were CHT PAM inactive, TAG inh 1, CHT block inactive and Kir21 block -5.6*.
`CCOc1ccc(-c2cc(C)[n+](CCc3ccc(OC)c(OC)c3)c(-c3ccc(OCC)cc3)c2)cc1` gave CHT PAM inactive, CHT block inactive and Kir21 block -3.2.
For O=[N+]([O-])c1ccc(N2CCNCC2)cc1NCc1ccco1 the results were CHT PAM inactive, CHT block inactive and Kir21 block -4.4*.
CC1=NCCc2c1[nH]c1cc(O)ccc21 was read as CHT PAM inactive, TAG inh -39 and CHT block inactive.
`COc1c(C=C2C(=O)NC(=O)NC2=O)c(CCN(C)C(=O)c2ccccc2)cc2c1OCO2` gave CHT PAM inactive, CHT block inactive and Kir21 block -4.5*.
For O=C1NC(=O)N(c2cccc(Cl)c2)C(=O)/C1=C\c1ccc(Sc2nc3ccccc3[nH]2)o1 the results were CHT PAM inactive, TAG inh -25, CHT block inactive and Kir21 block -4.8*.
`CCOc1c(Cl)cc(CNCCc2c[nH]c3ccccc23)cc1OC` gave CHT PAM inactive, TAG inh 8, CHT block inactive and Kir21 block -1.7.
Screening OCC[N+]12CCC(CC1)C(C(O)(c1ccccc1)c1ccccc1)C2 (stereo unspecified) returned CHT PAM inactive, TAG inh -3, CHT block inactive and Kir21 block -0.01.
For CCCNC(=O)N1[C@H]2CC[C@@H]1C(C(=O)OC)=C(c1ccc3ccccc3c1)C2 the results were TAG inh -16.
COC(=O)C1=C(c2ccc(S(C)(=O)=O)cc2)C[C@@H]2CC[C@H]1N2C(=O)NCc1ccc(F)cc1 was read as CHT PAM inactive, CHT block inactive and Kir21 block 0.04.
For COc1cc2c(cc1OC)-c1c(OC)c(OC)cc3c1C(C2)N(C)CC3 (stereo unspecified) the results were CHT PAM 8.4*, CHT block inactive and Kir21 block 0.59.
Screening O=S(=O)(c1ccc(Cl)cc1)N1CCCCC1c1cccnc1 (stereo unspecified) returned CHT PAM inactive, TAG inh -7, CHT block inactive and Kir21 block -9*.
For CC(NCc1ccccc1Cl)C(O)c1ccccc1 (stereo unspecified) the results were CHT PAM inactive, CHT block inactive and Kir21 block -5.7*.
COc1cccc(-n2c(CN3CCN(C)CC3)nc3ccc([N+](=O)[O-])cc3c2=O)c1 was read as CHT PAM inactive, CHT block inactive and Kir21 block -1.3.
NC(N)=N/N=C/c1cn(-c2ccccc2)nc1-c1cccs1 was read as CHT PAM inactive, TAG inh 124*, CHT block inactive and Kir21 block -9.3*.
Screening COc1cc2nc(CN3CC=C(c4ccccc4)CC3)[nH]c(=O)c2cc1OC returned CHT PAM inactive, TAG inh 73*, CHT block inactive and Kir21 block 0.03.
[N-]=[N+]=NCCN1CCC(O)CCC1=O (stereo unspecified) was read as CHT PAM inactive, TAG inh 2, CHT block inactive and Kir21 block 0.36.
Screening O=C(O)COc1ccc(Cl)cc1Cl returned CHT PAM inactive, TAG inh 3, CHT block inactive and Kir21 block -0.38.
Screening CC(NCc1ccc(Cl)c(Cl)c1)C(O)c1ccccc1 (stereo unspecified) returned CHT PAM inactive, CHT block inactive and Kir21 block -4.6*.
`N=c1c2c(n(Cc3ccc(Cl)cc3Cl)c3c1CCC3)CCCC2` gave CHT PAM 6.4*, TAG inh -18, CHT block inactive and Kir21 block -0.4.
For O=C(Nc1ccccc1)c1cc([N+](=O)[O-])ccc1N1CCNCC1 the results were CHT PAM inactive, TAG inh 29, CHT block inactive and Kir21 block 0.84.
Screening Cc1cc(-c2ccccc2)cc(-c2ccccc2)[n+]1CCc1ccccc1 returned CHT PAM inactive, TAG inh 17, CHT block inactive and Kir21 block -6.9*.
Oc1cc(Cl)ccc1Oc1ccc(Cl)cc1Cl was read as CHT PAM inactive, CHT block -5* and Kir21 block 1.2.
`CCOc1cc(CNCCc2c[nH]c3ccccc23)cc(Cl)c1OCC` gave CHT PAM inactive, CHT block inactive and Kir21 block -7.6*.
O=C(Nc1ccc2ccccc2c1)N1C[C@H]2C[C@@H](C1)c1cccc(=O)n1C2 was read as CHT PAM inactive, TAG inh -12, CHT block inactive and Kir21 block -0.38.
For CCOC(=O)c1c(-n2c(C)cc(C=C3C(=O)NC(=S)NC3=O)c2C)sc2c1CCCC2 the results were CHT PAM inactive, CHT block inactive and Kir21 block -4.8*.
`N#CC(C#N)=NNc1ccc(-n2ccc(C(F)(F)F)n2)cc1` gave CHT PAM inactive, TAG inh -10, CHT block inactive and Kir21 block -6*.

Source: PubChem BioAssay
